Results from ChEMBL document CHEMBL1961873, “Compounds: GSK PKIS; Assays: Nanosyn kinase panel” (2012).

Assays:
[1] = target: Protein kinase C gamma type (Homo sapiens) (UniProt P05129); details: at 1 µM;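 also: each value is an averaged percent inhibition of the enzyme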
[2] = target: T1, Protein kinase C iota type (Homo sapiens) (UniProt P41743); details: at 0.1 µM
T1 sequence (whole entry): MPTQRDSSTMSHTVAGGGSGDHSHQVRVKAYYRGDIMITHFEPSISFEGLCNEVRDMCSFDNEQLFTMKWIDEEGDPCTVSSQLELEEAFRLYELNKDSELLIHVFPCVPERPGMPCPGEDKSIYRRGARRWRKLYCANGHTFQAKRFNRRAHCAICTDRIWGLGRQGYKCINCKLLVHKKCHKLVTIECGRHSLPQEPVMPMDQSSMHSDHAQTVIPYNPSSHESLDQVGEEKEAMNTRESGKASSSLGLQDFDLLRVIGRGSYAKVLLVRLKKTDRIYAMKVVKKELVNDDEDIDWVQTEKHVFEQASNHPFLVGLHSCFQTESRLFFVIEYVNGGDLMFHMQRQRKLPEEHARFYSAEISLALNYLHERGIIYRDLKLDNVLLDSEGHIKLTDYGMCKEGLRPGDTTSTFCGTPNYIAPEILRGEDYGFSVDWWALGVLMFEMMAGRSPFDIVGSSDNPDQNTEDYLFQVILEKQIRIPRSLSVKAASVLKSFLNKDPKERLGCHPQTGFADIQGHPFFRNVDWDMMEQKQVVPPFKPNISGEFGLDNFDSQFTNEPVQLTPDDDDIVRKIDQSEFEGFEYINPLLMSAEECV

[3] = target: T1, Protein kinase C iota type (Homo sapiens); details: at 1 µM
[4] = target: Protein kinase C theta type (Homo sapiens) (UniProt Q04759); details: at 0.1 µM
[5] = target: Protein kinase C theta type (Homo sapiens) (UniProt Q04759); details: at 1 µM
[6] = target: Protein kinase C beta type (Homo sapiens) (UniProt P05771); details: at 0.1 µM
[7] = target: Protein kinase C beta type (Homo sapiens) (UniProt P05771); details: at 1 µM
[8] = target: T2, Serine/threonine-protein kinase D1 (Homo sapiens) (UniProt Q15139); details: at 0.1 µM
T2 sequence (whole entry): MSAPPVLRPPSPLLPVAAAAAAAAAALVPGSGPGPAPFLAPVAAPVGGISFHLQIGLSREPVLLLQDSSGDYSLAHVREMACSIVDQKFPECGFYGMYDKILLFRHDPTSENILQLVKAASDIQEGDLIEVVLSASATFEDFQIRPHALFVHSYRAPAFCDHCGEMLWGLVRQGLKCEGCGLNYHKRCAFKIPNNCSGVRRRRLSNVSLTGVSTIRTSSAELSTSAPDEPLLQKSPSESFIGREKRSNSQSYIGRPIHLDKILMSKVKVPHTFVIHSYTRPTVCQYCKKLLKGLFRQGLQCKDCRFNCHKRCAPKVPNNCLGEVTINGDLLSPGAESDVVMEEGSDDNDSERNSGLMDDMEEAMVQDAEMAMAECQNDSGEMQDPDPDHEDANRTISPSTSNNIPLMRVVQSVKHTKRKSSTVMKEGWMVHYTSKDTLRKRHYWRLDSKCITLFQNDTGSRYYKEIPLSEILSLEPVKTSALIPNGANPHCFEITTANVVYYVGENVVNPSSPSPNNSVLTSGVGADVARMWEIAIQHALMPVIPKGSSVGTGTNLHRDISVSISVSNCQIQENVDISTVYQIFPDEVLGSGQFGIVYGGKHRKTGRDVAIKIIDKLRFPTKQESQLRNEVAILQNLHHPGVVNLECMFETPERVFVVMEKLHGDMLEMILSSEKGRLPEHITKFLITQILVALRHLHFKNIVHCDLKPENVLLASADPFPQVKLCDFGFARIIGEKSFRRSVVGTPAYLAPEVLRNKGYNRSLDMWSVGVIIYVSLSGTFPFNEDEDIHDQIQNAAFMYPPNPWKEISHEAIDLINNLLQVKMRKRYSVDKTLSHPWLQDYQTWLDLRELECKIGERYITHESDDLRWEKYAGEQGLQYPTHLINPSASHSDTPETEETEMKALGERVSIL

[9] = target: T2, Serine/threonine-protein kinase D1 (Homo sapiens); details: at 1 µM
[10] = target: T3, Serine/threonine-protein kinase D2 (Homo sapiens) (UniProt Q9BZL6); details: at 0.1 µM
T3 sequence (whole entry): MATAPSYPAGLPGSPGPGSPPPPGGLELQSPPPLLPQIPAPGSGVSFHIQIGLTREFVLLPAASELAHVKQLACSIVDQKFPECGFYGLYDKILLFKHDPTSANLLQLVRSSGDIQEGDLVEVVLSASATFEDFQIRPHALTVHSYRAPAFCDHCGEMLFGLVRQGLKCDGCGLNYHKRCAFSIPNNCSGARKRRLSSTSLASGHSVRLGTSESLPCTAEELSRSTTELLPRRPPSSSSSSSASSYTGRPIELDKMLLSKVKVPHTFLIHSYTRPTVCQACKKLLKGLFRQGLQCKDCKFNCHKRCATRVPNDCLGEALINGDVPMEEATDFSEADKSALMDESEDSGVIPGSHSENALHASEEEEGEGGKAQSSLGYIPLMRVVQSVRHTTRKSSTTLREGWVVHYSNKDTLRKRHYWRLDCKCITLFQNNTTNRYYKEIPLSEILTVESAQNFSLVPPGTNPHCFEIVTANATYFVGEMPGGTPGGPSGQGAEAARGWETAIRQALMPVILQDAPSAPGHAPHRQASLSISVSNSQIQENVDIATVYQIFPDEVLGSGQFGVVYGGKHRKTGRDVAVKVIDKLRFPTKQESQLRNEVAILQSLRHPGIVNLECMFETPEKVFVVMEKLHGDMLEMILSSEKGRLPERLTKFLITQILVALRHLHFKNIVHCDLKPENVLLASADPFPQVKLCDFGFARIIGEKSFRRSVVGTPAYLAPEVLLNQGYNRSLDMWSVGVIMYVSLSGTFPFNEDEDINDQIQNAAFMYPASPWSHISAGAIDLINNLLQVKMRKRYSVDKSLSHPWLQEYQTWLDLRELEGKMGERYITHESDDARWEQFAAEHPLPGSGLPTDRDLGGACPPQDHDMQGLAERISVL

[11] = target: T3, Serine/threonine-protein kinase D2 (Homo sapiens); details: at 1 µM
[12] = target: T4, Serine/threonine-protein kinase D3 (Homo sapiens) (UniProt O94806); details: at 0.1 µM
T4 sequence (whole entry): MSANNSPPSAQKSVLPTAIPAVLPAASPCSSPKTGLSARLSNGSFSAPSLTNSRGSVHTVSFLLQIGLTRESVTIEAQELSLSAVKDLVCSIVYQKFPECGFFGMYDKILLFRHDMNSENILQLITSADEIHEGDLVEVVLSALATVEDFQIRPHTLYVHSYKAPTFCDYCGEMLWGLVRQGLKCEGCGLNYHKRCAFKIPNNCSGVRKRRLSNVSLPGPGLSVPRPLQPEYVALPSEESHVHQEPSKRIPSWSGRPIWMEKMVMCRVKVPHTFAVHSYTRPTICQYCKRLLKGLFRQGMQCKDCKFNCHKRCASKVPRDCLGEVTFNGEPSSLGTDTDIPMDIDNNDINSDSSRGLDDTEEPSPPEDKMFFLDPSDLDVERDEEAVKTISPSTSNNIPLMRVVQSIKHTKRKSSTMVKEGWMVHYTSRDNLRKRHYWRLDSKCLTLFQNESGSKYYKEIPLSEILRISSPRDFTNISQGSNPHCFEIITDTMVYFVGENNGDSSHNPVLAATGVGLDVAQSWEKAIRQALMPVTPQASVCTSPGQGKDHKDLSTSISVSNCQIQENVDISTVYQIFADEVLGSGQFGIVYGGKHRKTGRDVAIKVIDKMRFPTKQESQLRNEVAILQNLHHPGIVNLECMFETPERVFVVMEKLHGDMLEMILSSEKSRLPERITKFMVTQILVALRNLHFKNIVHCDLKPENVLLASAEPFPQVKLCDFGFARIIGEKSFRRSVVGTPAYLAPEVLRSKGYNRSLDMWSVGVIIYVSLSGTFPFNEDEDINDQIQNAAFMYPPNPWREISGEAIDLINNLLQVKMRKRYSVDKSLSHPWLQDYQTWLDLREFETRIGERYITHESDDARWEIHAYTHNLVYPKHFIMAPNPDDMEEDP

[13] = target: T4, Serine/threonine-protein kinase D3 (Homo sapiens); details: at 1 µM
[14] = target: T5, cGMP-dependent protein kinase 1 (Homo sapiens) (UniProt Q13976); details: at 0.1 µM
T5 sequence (whole entry): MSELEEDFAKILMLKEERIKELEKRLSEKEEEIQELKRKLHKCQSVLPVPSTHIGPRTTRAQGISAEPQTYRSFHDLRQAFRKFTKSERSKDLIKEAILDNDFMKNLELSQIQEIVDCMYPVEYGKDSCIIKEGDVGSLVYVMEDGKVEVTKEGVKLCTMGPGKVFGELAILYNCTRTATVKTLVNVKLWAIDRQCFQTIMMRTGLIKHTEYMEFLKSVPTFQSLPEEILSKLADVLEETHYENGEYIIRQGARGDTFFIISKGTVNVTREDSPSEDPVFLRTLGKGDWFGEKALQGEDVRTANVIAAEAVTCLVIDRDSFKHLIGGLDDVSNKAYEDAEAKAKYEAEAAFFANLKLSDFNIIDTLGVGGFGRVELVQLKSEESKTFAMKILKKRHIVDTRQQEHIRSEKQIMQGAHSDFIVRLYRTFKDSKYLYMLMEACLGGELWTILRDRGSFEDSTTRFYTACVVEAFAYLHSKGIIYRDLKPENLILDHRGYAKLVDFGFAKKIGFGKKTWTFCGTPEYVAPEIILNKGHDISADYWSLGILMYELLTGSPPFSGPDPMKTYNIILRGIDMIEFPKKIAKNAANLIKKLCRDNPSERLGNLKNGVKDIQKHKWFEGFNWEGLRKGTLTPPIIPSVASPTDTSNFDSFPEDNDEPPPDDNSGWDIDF

[15] = target: T5, cGMP-dependent protein kinase 1 (Homo sapiens); details: at 1 µM
[16] = target: T6, cGMP-dependent protein kinase 2 (Homo sapiens) (UniProt Q13237); details: at 0.1 µM
T6 sequence (whole entry): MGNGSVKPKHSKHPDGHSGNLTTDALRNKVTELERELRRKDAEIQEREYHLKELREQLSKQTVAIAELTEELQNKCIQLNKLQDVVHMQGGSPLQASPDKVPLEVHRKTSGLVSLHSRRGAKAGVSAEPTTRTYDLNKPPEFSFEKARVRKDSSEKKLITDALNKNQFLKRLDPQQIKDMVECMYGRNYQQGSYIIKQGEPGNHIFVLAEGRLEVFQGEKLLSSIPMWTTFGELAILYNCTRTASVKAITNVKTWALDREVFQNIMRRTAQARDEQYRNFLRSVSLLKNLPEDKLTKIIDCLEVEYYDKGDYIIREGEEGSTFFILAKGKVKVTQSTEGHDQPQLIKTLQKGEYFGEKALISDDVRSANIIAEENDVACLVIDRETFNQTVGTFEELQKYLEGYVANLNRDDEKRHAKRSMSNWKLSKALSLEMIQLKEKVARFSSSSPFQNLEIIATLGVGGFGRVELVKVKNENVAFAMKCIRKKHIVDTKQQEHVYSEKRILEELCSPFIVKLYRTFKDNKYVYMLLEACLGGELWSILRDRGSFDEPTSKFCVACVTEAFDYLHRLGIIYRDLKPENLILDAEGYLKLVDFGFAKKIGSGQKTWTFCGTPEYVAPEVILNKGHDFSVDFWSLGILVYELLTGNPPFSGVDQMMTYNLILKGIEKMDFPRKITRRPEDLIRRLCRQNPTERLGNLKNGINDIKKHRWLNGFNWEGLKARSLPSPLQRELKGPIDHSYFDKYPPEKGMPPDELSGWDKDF

[17] = target: T6, cGMP-dependent protein kinase 2 (Homo sapiens); details: at 1 µM
[18] = target: T7, cAMP-dependent protein kinase catalytic subunit PRKX (Homo sapiens) (UniProt P51817); details: at 0.1 µM
T7 sequence (whole entry): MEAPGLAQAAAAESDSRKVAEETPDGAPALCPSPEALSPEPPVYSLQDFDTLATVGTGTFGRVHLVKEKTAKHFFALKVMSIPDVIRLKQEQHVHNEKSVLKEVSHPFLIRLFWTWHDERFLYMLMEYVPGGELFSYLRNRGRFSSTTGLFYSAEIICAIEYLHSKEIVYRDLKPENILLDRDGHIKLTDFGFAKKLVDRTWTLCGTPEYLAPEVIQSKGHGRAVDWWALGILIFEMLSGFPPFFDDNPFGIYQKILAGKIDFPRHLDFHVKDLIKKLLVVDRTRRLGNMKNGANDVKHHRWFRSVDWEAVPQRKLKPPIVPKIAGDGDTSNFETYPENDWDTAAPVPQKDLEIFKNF

[19] = target: Rho-associated protein kinase 1 (Homo sapiens) (UniProt Q13464); details: at 0.1 µM;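 also: values are mean percent inhibition of ROCK1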
[20] = target: T7, cAMP-dependent protein kinase catalytic subunit PRKX (Homo sapiens); details: at 1 µM

Sequence of Protein kinase C theta type (Homo sapiens) (Q04759 whole entry, looked up): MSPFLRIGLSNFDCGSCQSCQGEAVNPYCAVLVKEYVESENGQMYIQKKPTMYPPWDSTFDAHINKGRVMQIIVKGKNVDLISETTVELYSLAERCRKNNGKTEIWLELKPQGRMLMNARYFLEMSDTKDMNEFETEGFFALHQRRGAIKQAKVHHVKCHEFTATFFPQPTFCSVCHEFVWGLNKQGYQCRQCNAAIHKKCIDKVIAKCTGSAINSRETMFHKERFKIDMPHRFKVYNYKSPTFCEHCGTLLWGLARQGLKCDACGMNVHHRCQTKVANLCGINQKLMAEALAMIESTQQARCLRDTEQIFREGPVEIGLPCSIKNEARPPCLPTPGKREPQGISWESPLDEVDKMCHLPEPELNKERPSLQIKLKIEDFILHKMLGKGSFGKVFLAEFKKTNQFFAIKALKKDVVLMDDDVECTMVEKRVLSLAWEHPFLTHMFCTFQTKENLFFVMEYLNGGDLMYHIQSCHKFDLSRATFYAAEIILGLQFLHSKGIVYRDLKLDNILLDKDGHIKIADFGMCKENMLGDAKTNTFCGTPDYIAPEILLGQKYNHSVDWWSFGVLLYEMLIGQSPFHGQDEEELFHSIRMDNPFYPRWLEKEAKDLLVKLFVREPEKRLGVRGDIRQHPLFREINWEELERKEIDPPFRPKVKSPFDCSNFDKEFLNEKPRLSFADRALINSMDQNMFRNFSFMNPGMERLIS
Sequence of Protein kinase C beta type (Homo sapiens) (P05771 2-671 limits assumed): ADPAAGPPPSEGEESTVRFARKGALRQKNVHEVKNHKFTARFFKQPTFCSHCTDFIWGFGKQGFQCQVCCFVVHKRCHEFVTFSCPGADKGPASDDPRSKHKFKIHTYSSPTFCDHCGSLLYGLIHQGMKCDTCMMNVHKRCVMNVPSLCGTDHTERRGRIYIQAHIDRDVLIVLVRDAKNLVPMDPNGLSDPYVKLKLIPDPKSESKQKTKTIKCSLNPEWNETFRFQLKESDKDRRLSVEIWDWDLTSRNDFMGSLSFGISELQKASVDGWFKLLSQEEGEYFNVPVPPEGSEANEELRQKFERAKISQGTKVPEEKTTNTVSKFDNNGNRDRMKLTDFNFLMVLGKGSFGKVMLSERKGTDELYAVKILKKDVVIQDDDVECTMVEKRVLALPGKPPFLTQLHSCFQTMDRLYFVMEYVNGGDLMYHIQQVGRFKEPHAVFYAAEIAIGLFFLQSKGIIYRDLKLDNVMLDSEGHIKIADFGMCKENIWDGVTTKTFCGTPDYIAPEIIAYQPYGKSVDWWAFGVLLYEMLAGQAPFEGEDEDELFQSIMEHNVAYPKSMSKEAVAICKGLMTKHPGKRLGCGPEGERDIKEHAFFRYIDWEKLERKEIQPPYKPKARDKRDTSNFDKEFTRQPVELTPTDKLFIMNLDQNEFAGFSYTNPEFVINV
Sequence of Rho-associated protein kinase 1 (Homo sapiens) (Q13464 2-1354 limits assumed): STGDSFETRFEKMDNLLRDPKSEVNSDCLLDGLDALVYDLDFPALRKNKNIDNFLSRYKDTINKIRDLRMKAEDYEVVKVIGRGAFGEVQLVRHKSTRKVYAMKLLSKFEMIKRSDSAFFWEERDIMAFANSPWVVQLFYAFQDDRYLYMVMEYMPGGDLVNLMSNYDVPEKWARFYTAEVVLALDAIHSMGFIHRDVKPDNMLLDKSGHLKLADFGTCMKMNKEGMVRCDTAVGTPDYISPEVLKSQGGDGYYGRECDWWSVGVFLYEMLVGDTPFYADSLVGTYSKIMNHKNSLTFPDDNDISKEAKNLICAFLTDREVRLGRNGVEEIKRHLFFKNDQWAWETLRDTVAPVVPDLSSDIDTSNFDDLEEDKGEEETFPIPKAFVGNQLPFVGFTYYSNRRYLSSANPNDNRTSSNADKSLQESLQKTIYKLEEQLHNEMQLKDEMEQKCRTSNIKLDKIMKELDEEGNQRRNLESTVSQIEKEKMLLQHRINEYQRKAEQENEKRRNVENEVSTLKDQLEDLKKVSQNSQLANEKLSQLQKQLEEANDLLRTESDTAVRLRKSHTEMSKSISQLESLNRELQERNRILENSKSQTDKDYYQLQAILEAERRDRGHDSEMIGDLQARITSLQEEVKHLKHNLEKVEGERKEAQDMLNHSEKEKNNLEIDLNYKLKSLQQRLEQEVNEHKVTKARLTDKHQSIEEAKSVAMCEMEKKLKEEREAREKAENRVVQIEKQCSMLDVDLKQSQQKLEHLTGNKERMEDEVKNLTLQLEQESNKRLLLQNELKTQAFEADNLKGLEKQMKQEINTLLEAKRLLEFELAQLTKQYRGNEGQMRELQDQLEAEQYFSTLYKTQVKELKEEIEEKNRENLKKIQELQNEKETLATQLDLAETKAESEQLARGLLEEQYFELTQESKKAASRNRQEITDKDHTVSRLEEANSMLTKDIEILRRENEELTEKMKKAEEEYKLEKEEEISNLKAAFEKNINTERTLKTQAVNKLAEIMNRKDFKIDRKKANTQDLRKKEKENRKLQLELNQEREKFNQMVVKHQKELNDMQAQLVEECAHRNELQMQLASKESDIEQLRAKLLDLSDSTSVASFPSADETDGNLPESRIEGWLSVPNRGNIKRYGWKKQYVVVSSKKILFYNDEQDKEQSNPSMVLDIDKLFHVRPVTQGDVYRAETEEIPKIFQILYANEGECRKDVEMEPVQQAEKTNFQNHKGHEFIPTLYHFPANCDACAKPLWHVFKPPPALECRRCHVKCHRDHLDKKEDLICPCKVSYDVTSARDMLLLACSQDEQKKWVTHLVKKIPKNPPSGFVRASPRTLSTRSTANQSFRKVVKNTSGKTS

Molecule COc1cc2ncn(-c3cc(O[C@H](C)c4ccccc4Cl)c(C(N)=O)s3)c2cc1OC has an inhibition [1] of 4.01%, an inhibition [2] of 2.97% and an inhibition [3] of 0.22%. It also gave an inhibition [4] of 3.41%, an inhibition [5] of 4.9% and an inhibition [6] of 2.75%. It also gave an inhibition [7] of 3.52%, an inhibition [8] of 1.04% and an inhibition [9] of 3.84%. The inhibition [10] was 2.69%, the inhibition [11] was 4.06% and the inhibition [12] was 2.93%. The inhibition [13] was 2.62%, the inhibition [14] was 3.62% and the inhibition [15] was 4.56%. The inhibition [16] was 3.5%, the inhibition [17] was 5.66% and the inhibition [18] was 2.91%. It also gave an inhibition [19] of 1.18%.
COC(=O)Nc1nc2cc(Oc3ccc(NC(=O)Nc4cccc(C(=O)O)c4)cc3)ccc2[nH]1 showed an inhibition [1] of -0.24%, an inhibition [2] of 0.47% and an inhibition [3] of -1.28%. The inhibition [4] was 0.18%, the inhibition [5] was 2.02% and the inhibition [6] was -0.5%. The inhibition [7] was 0.44%, the inhibition [8] was -1.35% and the inhibition [9] was -1.96%. For the same molecule, the inhibition [10] was -3.05%, the inhibition [11] was -1.55% and the inhibition [12] was -2.32%. For the same molecule, the inhibition [13] was -3.85%, the inhibition [14] was -0.28% and the inhibition [15] was 2.77%. The inhibition [16] was 1.1%, the inhibition [17] was 0.86% and the inhibition [18] was 0.76%. For the same molecule, the inhibition [20] was 1.8% and the inhibition [19] was 0.24%.
